Rows were chosen to be rich in hits. Some 19% of all compounds tested hit in one or more screens of this group.
IL-1B inflam inh: qHTS for Inhibitors of Inflammasome Signaling: IL-1-beta AlphaLISA Primary Screen. THP-1 LPS/ATP IL-1B secretion, AlphaLISA, 16 h; active compounds read low. activity change, % at 57.5 µM. 360,000 tested, 4.7% active. AID 743279, 2014; in the data active = activity change below about -50%; inconclusive = mostly about -30% to -49%
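Secreted IL-1B measured by AlphaLISA bead assay after 16 h compound exposure of THP-1 cells; compounds (final up to 57.5 uM) added 1 h before LPS (250 ng/mL) and ATP (1.25 mM) stimulation; lower signal means less secretion.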
HT1080 IDH1KD tx: qHTS for induction of synthetic lethality in tumor cells producing 2HG: qHTS for the HT-1080-IDH1KD cell line | HT-1080 IDH1 knockdown viability, ATP luminescence, 48 h | Potency, µM (series often up to 46.1 µM), for the others: top-dose activity, negative = toxicity, hits mostly cytotoxic | 360,000 tested, 2% active | AID 686971, 2013;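 also: potency is read from the fitted curve at half-maximal effect; 0% = DMSO wells and -100% = cell-free medium wells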
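Cytotoxicity counter-line: IDH1KD HT-1080, 48 h, CellTiter-Glo. Curves classed by r2, magnitude and activity.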
TDP1 cell noCPT: qHTS for Inhibitors of human tyrosyl-DNA phosphodiesterase 1 (TDP1): qHTS in cells in absence of CPT; AID 686978, 2013; DT40 Tdp1-/- hTDP1 cells, no CPT, ATP luminescence, 48 h; Potency, µM (top dose mostly 46.2 µM), inactives show at the highest dose activity change, negative = growth inhibition, hits mostly inhibitors; 420,000 tested, 15% active; also: potency is read from the fitted curve at half-maximal effect; nearly all actives have a fitted effect of over 55% in size
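Chicken DT40 Tdp1-/- cells stably complemented with human TDP1 were seeded at 400 cells/well with DMSO in place of 20 nM camptothecin. After compound pinning, cells grew at least 48 hr at 37 °C; viability read by CellTiter-Glo luminescence.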
HT1080NT lethal: qHTS for induction of synthetic lethality in tumor cells producing 2HG: qHTS for the HT-1080-NT fibrosarcoma cell line; 360,000 tested, 1.6% active; HT-1080-NT fibrosarcoma viability, CellTiter-Glo ATP luminescence, 48 h; Potency, µM (highest dose often 46.1 µM), for inactives: at the top dose activity, negative = less viability, most hits filed as cytotoxic;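 also: NT is the 2HG producing partner of a matched IDH1 knockdown line; potency is read from the fitted curve at half-maximal effect; 0% = DMSO-treated cells and -100% = media-only wells without cells; nearly all actives have a fitted effect of over 55% in size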
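A 48-hour cytotoxicity screen used HT-1080-NT cells plated 2 hours before compound delivery. ATP-based CellTiter-Glo luminescence measured viability, normalized to DMSO and no-cell controls.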
TDP1 cell CPT: qHTS for Inhibitors of human tyrosyl-DNA phosphodiesterase 1 (TDP1): qHTS in cells in presence of CPT. Potency, µM (top dose mostly 46.2 µM), for inactives: at the top dose activity change, negative = growth inhibition, usual class: inhibitors. 420,000 tested, 12% active. AID 686979, 2013. chicken DT40 Tdp1-/-;hTDP1 cells + 20 nM CPT, ATP luminescence, 48 h; also: potency is read from the fitted curve at half-maximal effect; nearly all actives have a fitted effect of over 55% in size
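Chicken DT40 Tdp1-/- cells complemented with human TDP1, 400 cells/well, exposed to compounds plus 20 nM camptothecin for at least 48 h at 37 C; viability read as ATP content by CellTiter-Glo luminescence.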
* marks the source's active call; other numbers are inactive results; u = inconclusive; x = no result given; [ ] = another dose, or the depositor's remark. Unless noted, calls follow the shape of the dose curve; as a rule, active = well fitted curve in the direction sought with a large enough effect; inconclusive = small, poorly fitted or top-dose-only effect, or another doubt; inactive = no such curve, though single readings can be large; an effect the other way counts as inactive or inconclusive. Unless noted, % is scaled to controls: 0 for no effect and ±100 for the full control effect.

SMILES	IL-1B inflam inh	HT1080 IDH1KD tx	TDP1 cell noCPT	HT1080NT lethal	TDP1 cell CPT
Cc1ccc(NC(=S)N2CCSC2c2cccs2)cc1 (stereo not drawn)	-82.4*	13.8%	-22.7%	-1.0%	u
CCOc1ccccc1NC(=O)CSc1nc2ccccc2nc1N1CCOCC1	12.0	-1.0%	20.6µM*	0.0%	23.1µM*
COC[C@@H]1CCCN1c1ccc2c(c1)O[C@@H](COCc1ccccc1)CN([C@H](C)c1ccccc1)S2(=O)=O	-20.1	-1.7%	23.1µM*	-17.6%	u
CCCSc1ccc2nc(-c3ccccc3)cn2c1	-4.3	11.6µM*	16.4µM*	11.6µM*	18.4µM*
Cc1cccc(C)c1NC(=O)CN(C)C(=O)Cc1cccc(C(F)(F)F)c1	-19.1	20.9%	-13.1%	-4.2%	-12.7%
Nc1ccccc1C(=O)NNC1=C(C(=O)C(F)(F)F)CCC1	6.2	u	4.11µM*	-21.3%	4.11µM*
NC(=O)CN1C(=O)C(O)(CC(=O)c2ccccc2O)c2ccccc21 (stereo not drawn)	5.3	8.9%	-20.4%	5.3%	-11.2%
CCn1cc(C(=O)NC(C)C)c(=O)c2cc(F)c(N3CCN(C(=O)c4ccco4)CC3)cc21	-7.2	-5.8%	18.4µM*	-15.7%	u
O=S(=O)(NCc1ccccn1)c1cc(C(F)(F)F)ccc1Cl	5.5	9.1%	-18.1%	7.0%	u
O=C(NN1CCOCC1)c1cc(-c2ccc(Br)cc2)nc2ccccc12	-17.0	7.2%	7.31µM*	12.6%	u
CC1CC(C)CN(C(=O)c2ccc(CSc3nc4ccncc4[nH]3)cc2)C1 (stereo not drawn)	3.0	-1.0%	11.6µM*	12.9%	u
COc1ccc(Cl)cc1Nc1ncnc2c1c(-c1ccccc1)cn2-c1ccccc1	x	x	-4.8%	x	-7.4%
CCOC(=O)C1CCN(CC(O)COc2ccc(C(C)=O)cc2)CC1 (stereo not drawn)	51.6	-0.2%	-1.0%	0.0%	9.1%
Cc1ccc(Nc2cc(C(=O)NCCCN3CCOCC3)c3ccccc3n2)cc1C	4.9	u	u	23.1µM*	u
CC(=O)Nc1ccc(S(=O)(=O)NC2CC3CCC2C3)cc1 (stereo not drawn)	7.9	-0.8%	-25.2%	-16.1%	u
c1ccc(COc2ncnc3c2ncn3CCCNC2CCN(Cc3ccccc3)CC2)cc1	u	18.4µM*	4.11µM*	23.1µM*	7.31µM*
Cc1ccc(CCC(=O)Nc2ccc(C)c(C)c2)o1	12.7	1.5%	14.5%	-1.8%	-12.5%
O=C(Nc1cccc(S(=O)(=O)N2CCOCC2)c1)c1cc(=O)[nH]c2ccccc12	-28.0	-0.3%	-1.0%	0.3%	-12.1%
CCc1nc(Nc2ccncc2)c2oc3ccccc3c2n1	-59.5*	23.1µM*	2.31µM*	u	5.8µM*
Cc1c(NC(=O)c2ccc(S(=O)(=O)Nc3ccccc3F)cc2)c(=O)n(-c2ccccc2)n1C	-11.8	0.2%	1.8%	-9.1%	0.3%
O=C1CC(N2CCN(c3ccccc3O)CC2)C(=O)N1Cc1ccccc1 (stereo not drawn)	0.0	0.2%	u	3.6%	-18.0%
COc1cc2c(cc1OC)C(C)N(C(=O)/C=C/c1cc(OC)c(OC)c(OC)c1)CC2 (stereo not drawn)	-22.2	-7.3%	8.2µM*	-0.6%	14.6µM*
O=C(C1=C[C@@H](c2ccccc2)C[C@@H](OCc2ccc(CO)cc2)O1)N1CCN(Cc2ccc3c(c2)OCO3)CC1	u	16.4µM*	20.6µM*	u	18.4µM*
Cc1nc2c(ncn2-c2ccccc2)c(=O)n1NC(=O)CN1CCCCC1	36.0	-6.4%	-1.5%	-5.6%	1.1%
O=C(CCCN1C(=O)/C(=C/c2ccccc2Cl)SC1=S)NNC(=O)c1cccnc1	-7.2	-10.7%	u	-8.1%	u
SMILES	IL-1B inflam inh	HT1080 IDH1KD tx	TDP1 cell noCPT	HT1080NT lethal	TDP1 cell CPT
Cc1nc(-c2c(-c3ccc(O)cc3O)noc2C(F)(F)F)cs1	13.4	-13.7%	16.4µM*	-10.9%	18.4µM*
COC(=O)[C@]12CCCCC=C1N(Cc1ccc(Cl)cc1Cl)C(=O)[C@H](CC(=O)NCc1ccccc1)C2	-17.8	-29.8%	u	-28.3%	u
CC(C)CCNC(=O)C1CCCN(S(=O)(=O)c2ccc3c(c2)CC(C)N3C(=O)C2CC2)C1 (stereo not drawn)	-55.2*	-11.0%	-27.1%	-4.9%	u
COc1cc2oc(=O)cc(-c3cccc(-c4cccc(C)c4)c3)c2c(OC)c1OC	28.1	u	23.1µM*	u	u
COC(=O)C1SCC2C(=O)N(Cc3ccc(Cl)cc3)CC(=O)N21 (stereo not drawn)	-7.8	-8.2%	-3.6%	-3.5%	8.9%
CC12CCC(=O)N1C(C(=O)NNC(=O)c1cccc(Cl)c1)CS2 (stereo not drawn)	-3.9	14.8%	-1.3%	10.1%	4.9%
N#Cc1c(N)nc2c3c(sc(=N)c2c1N)NC(=O)CC3c1ccccc1 (stereo not drawn)	u	u	u	u	5.4%
COc1cc2cc(CN(C(=O)Nc3ccccc3)C3CCCC3)c(=O)[nH]c2cc1OC	u	-7.0%	-23.2%	-0.2%	-14.3%
CC1=C(c2ccc(C(C)C)cc2)S(=O)(=O)N=C1N1CCN(c2ccc(F)cc2)CC1	x	x	10.3µM*	x	20.6µM*
CN(C)CCCOc1ccc(-c2cc3nc(NCc4cccnc4)n(C)c(=O)c3s2)cn1	-14.6	-17.1%	18.4µM*	u	u
CCCCNC(=O)C1(C)CCCCN1C(=O)c1ccc2ccccc2n1 (stereo not drawn)	-6.0	4.9%	u	17.5%	u
Cc1cc(N2CCN(C)CC2)nc2ccc(NC(=O)CCC3CCCC3)cc12	-3.1	-3.0%	u	1.2%	u
Cn1c(CSc2nc3ccccc3n2C)nc2ccccc21	u	-0.3%	-11.8%	6.2%	-23.1%
Cc1ccc(Oc2ncccc2NC(=O)CC2(CC(=O)O)CCCC2)c2c1CCC2	x	0.5%	-25.1%	-13.8%	3.0%
Cc1ccc(CNC(=O)CS(=O)(=O)c2cccc3nsnc23)cc1	x	x	-78.3%	x	3.4%
Oc1c(C(c2ccccn2)N2CCC(Cc3ccccc3)CC2)cc(Cl)c2cccnc12 (stereo not drawn)	-106.1*	20.6µM*	2.91µM*	u	4.11µM*
CC[C@H]1OC(=O)[C@H](C)[C@@H](O[C@H]2C[C@@](C)(OC)[C@@H](O)[C@H](C)O2)[C@H](C)[C@@H](O[C@@H]2O[C@H](C)C[C@H](N(C)C)[C@H]2O)[C@](C)(O)C[C@@H](C)C(=NOCOCCOC)[C@H](C)[C@@H](O)[C@]1(C)O	-14.1	x	7.31µM*	x	u
COc1ccccc1OCCn1c(=O)oc2ccc(C)cc21	-2.1	-1.1%	-14.5%	-2.5%	2.3%
O=C(Nc1cccc(NC(=O)c2ccccc2F)c1)c1ccccc1	-53.6*	-1.4%	u	-8.2%	u

Screens as filed in PubChem.
